The experiment can be described thus: Tanguay_ZF_120hpf_MUSC: Oregon State University Tanguay Lab 120 Hour Post-fertilization zebrafish Assay for Muscle Malformation (AID 2284401). The essentials:
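Scored as a binary brightfield endpoint at 120 hpf, fitted versus DMSO. Single dechorionated wild-type (Tropical 5D) zebrafish embryos per well, statically exposed at 28C from 6 hpf onward with final DMSO 0.64%.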

Calls of active or inactive are those of the source. Rule for the calls: active = hit-call score of the fitted dose curve at least 0.9, where 1 is the maximum; inactive = score below 0.9.

`CC(C)(C)C(=O)CC(=O)C(F)(F)C(F)(F)C(F)(F)F`: the compound was classed as inactive.

As to `O=C(F)C1(F)C(F)(F)C(F)(F)C(F)(F)C(F)(F)C1(F)F`, the call was inactive.

Source of the values: PubChem BioAssay (EPA / NIEHS).
